Measured values reported in paper PMC4336329 (PLoS ONE, 2015).
In all, about 310,000 compounds went through this assay and about 14,000 (4.5%) showed an effect of 50% or more. The effect is printed as a negative number. The sample holds strong results, similar compounds and a random draw of the others, so the mix is not that of the screen.

Each compound was assayed against human ether-à-go-go-related gene (hERG) potassium channel (human, UniProt Q12809) (assay: primary screen, population patch clamp on CHO cells stably expressing hERG; higher = less effect of the substance).
Chain of human ether-à-go-go-related gene (hERG) potassium channel (Q12809 whole entry, looked up): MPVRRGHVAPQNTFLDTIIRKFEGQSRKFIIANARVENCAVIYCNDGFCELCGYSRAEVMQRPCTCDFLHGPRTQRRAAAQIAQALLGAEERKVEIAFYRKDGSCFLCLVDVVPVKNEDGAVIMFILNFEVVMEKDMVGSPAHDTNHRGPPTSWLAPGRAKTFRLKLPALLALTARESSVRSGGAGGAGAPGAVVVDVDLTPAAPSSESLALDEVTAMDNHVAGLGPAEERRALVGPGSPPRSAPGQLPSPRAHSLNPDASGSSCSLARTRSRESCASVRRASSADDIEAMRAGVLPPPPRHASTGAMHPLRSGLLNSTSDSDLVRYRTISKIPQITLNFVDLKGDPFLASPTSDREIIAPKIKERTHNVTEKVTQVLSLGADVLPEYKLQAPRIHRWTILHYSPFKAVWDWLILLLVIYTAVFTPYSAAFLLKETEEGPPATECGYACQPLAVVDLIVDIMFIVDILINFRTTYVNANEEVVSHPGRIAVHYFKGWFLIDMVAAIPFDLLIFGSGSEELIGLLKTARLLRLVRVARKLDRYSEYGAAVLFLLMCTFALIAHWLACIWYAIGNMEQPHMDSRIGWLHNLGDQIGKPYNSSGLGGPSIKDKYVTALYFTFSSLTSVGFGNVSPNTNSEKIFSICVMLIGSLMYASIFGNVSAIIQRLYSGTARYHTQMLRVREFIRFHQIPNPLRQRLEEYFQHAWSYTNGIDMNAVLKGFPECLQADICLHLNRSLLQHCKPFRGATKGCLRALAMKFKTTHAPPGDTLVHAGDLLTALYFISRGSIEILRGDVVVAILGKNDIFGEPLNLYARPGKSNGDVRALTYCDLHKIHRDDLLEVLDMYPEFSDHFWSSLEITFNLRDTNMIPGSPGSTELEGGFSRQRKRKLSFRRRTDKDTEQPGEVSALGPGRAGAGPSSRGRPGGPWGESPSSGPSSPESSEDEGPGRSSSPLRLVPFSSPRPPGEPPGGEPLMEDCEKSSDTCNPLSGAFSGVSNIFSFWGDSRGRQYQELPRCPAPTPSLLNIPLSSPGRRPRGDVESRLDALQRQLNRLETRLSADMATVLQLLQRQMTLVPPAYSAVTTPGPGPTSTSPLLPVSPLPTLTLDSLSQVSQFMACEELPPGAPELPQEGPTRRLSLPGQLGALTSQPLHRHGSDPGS
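Further: peak tail current of the secondary pulse compared with the same well before compound.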

Compound	hERG current change (%, negative = inhibition) at 10uM [%]
COc1ccc(-n2cc(-c3ccccc3)c3c(NCCOCCO)ncnc32)cc1	-42.9
CCc1c(C)sc(NC(=O)CN2CCN(C(=O)c3ccco3)CC2)c1C(=O)OC	-39.7
c1ccc(CNCc2ccc3c(c2)OCO3)nc1	11.2
O=C1CCC(c2ccccc2)=NN1	9.05
O=C(O)CC12C[C@H]3C[C@@H](C1)CC(n1ncc(N4CCN(c5ccccc5)CC4)c(Cl)c1=O)(C3)C2	6.36
CCc1ccc(CNC(=O)C2CCN(c3nnc(C)c4c(C)n(-c5ccc(C)cc5)nc34)CC2)cc1	-1.17
O=C(NC1CCCC1)C(c1ccc(F)cc1)N(C(=O)c1csnn1)C1CCCC1 (stereo not drawn)	9.14
Cc1ccc(Cn2ccc(NC(=O)c3cc(-c4ccc(Br)cc4)on3)n2)cc1	22.6
CN1C[C@@H]2C(c3ccc(C(F)(F)F)cc3)C3(c4ccccc4)CC2(C3)[C@H]1c1ccccc1 (stereo partly drawn)	-1.14
COc1ccc(C(=O)NNC(=O)c2ccc(C(C)(C)C)cc2)cc1	4.1
O=C(CCN1CCOCC1)Nc1ccc(Br)cc1C(=O)c1ccccc1	-19.6
CCc1cc2c(cc3c(=O)n(CC(=O)N4CCN(C)CC4)ncn32)s1	-14.3
CN(C)CCNc1oc(COc2ccc(Cl)cc2Cl)nc1C#N	15.3
CC(=O)c1sc(NC(=O)CS(=O)(=O)c2ccccc2)nc1C	-25.3
COc1ccc(-c2cc(=O)oc3cc(OCC(C)=O)ccc23)cc1	-74.6
COc1ccc(NC(=O)c2ccccc2OCc2c(C)noc2C)cc1OC	-37.5
COc1ccccc1NC(=O)N1CCN(c2ccnc3cc(Cl)ccc23)CC1	-80.5
CCCCC1(CCCC)C(=O)NC(=Nc2cccc(C)c2)NC1=O	0.0469
C=C1CCC[C@]2(C)C[C@H]3OC(=O)C(CN4CCOCC4)[C@H]3C[C@@H]12 (stereo partly drawn)	17.7
COc1ccc(C2/C=C\CN(C(=O)Nc3ccc(C(F)(F)F)cc3)CC(=O)N2Cc2ccc(F)cc2)cc1 (stereo not drawn)	6.55
CSc1nnc2c(n1)OC(c1cccn1C)N(C(C)=O)c1ccccc1-2 (stereo not drawn)	-10.1
O=c1c2cc(NC(=S)NCCN3CCCCCC3)ccc2nc2n1CCCCC2	-1.38
COc1ccccc1NC(=S)N1CCC(C(=O)c2ccc(F)cc2)CC1	-22.7

Compound	hERG current change (%, negative = inhibition) at 10uM [%]
CCC1Oc2ccc(C)cc2N(CC(=O)NCc2cccc(OC)c2)C1=O (stereo not drawn)	-8.94
O=C(Nc1ccc(-c2nc3ccccc3o2)cc1)c1ccc(N2C(=O)C3C4C=CC(C4)C3C2=O)cc1 (stereo not drawn)	3.26
COc1ccc(-c2nc3ccccc3c(=O)n2CCOc2cccc(C)c2C)cc1	15
CCOC(=O)N1CCN(C(=O)c2ccc3c(c2)NC(=O)C(N2CCOCC2)S3)CC1 (stereo not drawn)	-4.6
CCN(CC(=O)NC(C)C)C(=O)c1ccc(S(=O)(=O)N(C)c2ccccc2OC)cc1	-2.53
CSc1ccccc1C(=O)N1CCCCC1	-9.98
CCN(CC(=O)Nc1ccc(NC(C)=O)cc1)C(=O)CSCC(=O)Nc1ccc(C)cc1	2.95
O=c1sc2ccccc2c(N2CCCC2)c1[N+](=O)[O-]	6.33
CCOC(=O)C1CCN(CC(=O)c2c(C)[nH]c3cc(C)ccc23)CC1	-60.5
CCOCc1nnc(NC(=O)c2cc(C(=O)OC)cc([N+](=O)[O-])c2)s1	21.3
COc1ccc(CC2(CO)CCN(Cc3ccc(NC(C)=O)cc3)CC2)cc1	-57.4
O=c1[nH]c(=O)n(CCC2=CCCCC2)c(O)c1C=NC1CCN(Cc2ccccc2)CC1	-58.6
CCOC(=O)C1CN(S(C)(=O)=O)c2cc(CC(=O)OC)ccc2O1 (stereo not drawn)	1.78
CCOC(=O)CNC(=O)/C(=C\c1ccc(F)cc1)NC(=O)c1ccccc1	-26.4
COc1ccc(-n2cc(CNC3CCC(O)CC3)c(-c3cccc(F)c3)n2)cc1 (stereo not drawn)	-45.3
CCCS(=O)(=O)N1CCCC(C(=O)NCCCN2CCN(c3ccc(F)cc3)CC2)C1 (stereo not drawn)	-59.5
ON1C2CCCCC2N(O)C1c1ccccc1 (stereo not drawn)	13.2
O=C(NCCc1ccc(Cl)cc1)c1ccc(CNc2c(N3CCOCC3)c(=O)c2=O)cc1	25.7
Cc1cccc(Nc2ccc([N+](=O)[O-])cn2)c1	10.9
Clc1ccccc1-c1nnc2n1-c1ccccc1SC2	-3.67
Cc1ccc(C(=O)N/C(=C/c2ccc(C(C)C)cc2)C(=O)NCCCN2CCOCC2)cc1	-65.8
Cc1cccc(NS(=O)(=O)c2cccc(C(=O)NCC3(N4CCCCC4)CCCCC3)c2)c1	-89.9
